# Experimental data as given in PubChem BioAssay AID1159580 (chemical genetic matrix, 2015).
# In all, about 5,500 compounds went through this assay and about 2,000 (36%) were called active. Not shown: some 18% with an inconclusive outcome. The list shows a part of the results. A number with no mark means an inactive call. No stated cut-off is given here; in the data, active means normalized growth mostly below about 0.91 (no sharp cut-off); inconclusive means no clear call, values can overlap the other calls; inactive means mostly above about 0.92.
# Assay: chemical genetic growth profiling, strain panel (AID 1159580);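 further: tested at 20 µM; growth read once vehicle control cultures reached saturation at 30 °C; 1 = growth at the plate median or of vehicle wells; lower values mean less growth of the strain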
# Settings: S. cerevisiae deletion strains, growth OD
structure (smiles),measurement,setting,value
Cc1[nH]c2ccc(O)cc2c1CCN,normalized growth,"locus YAL040C, strain CLN3, active compounds read low",1
same,normalized growth,"locus YCL061C, strain MRC1 (second series), active compounds read low",1.01
same,normalized growth,"locus YDR363W, strain ESC2, active compounds read low",1.05
same,normalized growth,"locus YER002W, strain NOP16, active compounds read low",1
same,normalized growth,"locus YMR263W, strain SAP30, active compounds read low",1.01
same,normalized growth,"locus YNL153C, strain GIM3, active compounds read low",1.03
same,normalized growth,"locus YNL175C, strain NOP13, active compounds read low",1.01
same,normalized growth,"locus YNL197C, strain WHI3, active compounds read low",0.987
same,normalized growth,"locus YNL224C, strain SQS1, active compounds read low",0.996
same,normalized growth,"locus YNL322C, strain KRE1, active compounds read low",1.02
same,normalized growth,"locus YOR083W, strain WHI5 (second series), active compounds read low",0.999
N/C(Cc1cccc2ccccc12)=N/OC(=O)c1ccc(Cl)cc1,normalized growth,"locus YAR019C, strain CDC15, active compounds read low",0.954
same,normalized growth,"locus YBL105C, strain PKC1, active compounds read low",0.952
same,normalized growth,"locus YBR135W, strain CKS1, active compounds read low",0.947
same,normalized growth,"locus YBR136W, strain MEC1, active compounds read low",0.93
same,normalized growth,"locus YBR160W, strain CDC28, active compounds read low",0.928
same,normalized growth,"locus YDL017W, strain CDC7, active compounds read low",0.949
same,normalized growth,"locus YDL028C, strain MPS1, active compounds read low",0.916
same,normalized growth,"locus YDL101C, strain DUN1, active compounds read low",0.961
same,normalized growth,"locus YDL108W, strain KIN28, active compounds read low",0.934
same,normalized growth,"locus YDL132W, strain cdc53, active compounds read low",0.951
same,normalized growth,"locus YDL214C, strain PRR2, active compounds read low",0.85
same,normalized growth,"locus YDR052C, strain DBF4, active compounds read low",0.967
same,normalized growth,"locus YDR054C, strain cdc34, active compounds read low",0.952
same,normalized growth,"locus YDR226W, strain ADK1, active compounds read low",0.954
same,normalized growth,"locus YDR477W, strain SNF1, active compounds read low",0.937
same,normalized growth,"locus YER123W, strain YCK3, active compounds read low",0.878
same,normalized growth,"locus YER133W, strain GLC7, active compounds read low",0.889
same,normalized growth,"locus YFL009W, strain cdc4, active compounds read low",0.938
same,normalized growth,"locus YFL029C, strain CAK1, active compounds read low",0.936
same,normalized growth,"locus YFR003C, strain YPI1, active compounds read low",0.955
same,normalized growth,"locus YFR019W, strain FAB1, active compounds read low",0.928
same,normalized growth,"locus YFR028C, strain CDC14, active compounds read low",0.956
same,normalized growth,"locus YGR040W, strain KSS1, active compounds read low",0.937
same,normalized growth,"locus YGR052W, strain FMP48, active compounds read low",0.941
same,normalized growth,"locus YGR092W, strain DBF2, active compounds read low",0.931
same,normalized growth,"locus YHR030C, strain SLT2, active compounds read low",0.666 (active)
same,normalized growth,"locus YHR079C, strain IRE1, active compounds read low",0.965
same,normalized growth,"locus YHR082C, strain KSP1, active compounds read low",0.953
same,normalized growth,"locus YHR205W, strain SCH9, active compounds read low",0.835
same,normalized growth,"locus YIL147C, strain SLN1, active compounds read low",0.94
same,normalized growth,"locus YJL095W, strain BCK1, active compounds read low",0.874
same,normalized growth,"locus YJL128C, strain PBS2, active compounds read low",0.935
same,normalized growth,"locus YJL157C, strain FAR1, active compounds read low",0.899
same,normalized growth,"locus YJR016C, strain ILV3, active compounds read low",0.962
same,normalized growth,"locus YJR066W, strain TOR1 (second series), active compounds read low",0.879
same,normalized growth,"locus YJR066W, strain TOR1, active compounds read low",0.847
same,normalized growth,"locus YKL048C, strain ELM1, active compounds read low",0.967
same,normalized growth,"locus YKL067W, strain YNK1, active compounds read low",0.846
same,normalized growth,"locus YKL101W, strain HSL1, active compounds read low",0.939
same,normalized growth,"locus YKL193C, strain SDS22, active compounds read low",0.978
same,normalized growth,"locus YKL203C, strain TOR2, active compounds read low",0.969
same,normalized growth,"locus YLR113W, strain HOG1, active compounds read low",0.858 (active)
same,normalized growth,"locus YLR133W, strain CKI1, active compounds read low",0.876
same,normalized growth,"locus YLR403W, strain SFP1, active compounds read low",0.919
same,normalized growth,"locus YML070W, strain DAK1, active compounds read low",0.892
same,normalized growth,"locus YMR001C, strain CDC5, active compounds read low",0.963
same,normalized growth,"locus YMR205C, strain PFK2 (second series), active compounds read low",0.872
same,normalized growth,"locus YMR277W, strain FCP1, active compounds read low",0.925
same,normalized growth,"locus YNL006W, strain LST8, active compounds read low",0.977
same,normalized growth,"locus YNL020C, strain ARK1, active compounds read low",0.909
same,normalized growth,"locus YNL161W, strain CBK1, active compounds read low",0.963
same,normalized growth,"locus YNL183C, strain NPR1, active compounds read low",0.92
same,normalized growth,"locus YNL207W, strain RIO2, active compounds read low",0.932
same,normalized growth,"locus YNL222W, strain SSU72, active compounds read low",0.95
same,normalized growth,"locus YNL307C, strain MCK1 (second series), active compounds read low",0.941
same,normalized growth,"locus YOL078W, strain AVO1, active compounds read low",0.943
same,normalized growth,"locus YOL136C, strain PFK27, active compounds read low",0.927
same,normalized growth,"locus YOR061W, strain CKA2, active compounds read low",0.892
same,normalized growth,"locus YOR119C, strain RIO1, active compounds read low",0.917
same,normalized growth,"locus YOR231W, strain MKK1, active compounds read low",0.926
same,normalized growth,"locus YOR329C, strain SCD5, active compounds read low",0.968
same,normalized growth,"locus YPL031C, strain PHO85, active compounds read low",0.915
same,normalized growth,"locus YPL153C, strain RAD53, active compounds read low",0.927
same,normalized growth,"locus YPL204W, strain HRR25, active compounds read low",0.922
same,normalized growth,"locus YPL209C, strain IPL1, active compounds read low",0.964
same,normalized growth,"locus YPL256C, strain CLN2, active compounds read low",0.888
same,normalized growth,"locus YPR025C, strain CCL1, active compounds read low",0.947
same,normalized growth,"locus YPR106W, strain ISR1, active compounds read low",0.986
same,normalized growth,"locus YPR111W, strain DBF20, active compounds read low",0.916
same,normalized growth,"strain NNK1, active compounds read low",0.948
same,normalized growth,"strain TSCII, active compounds read low",0.926
